Most compounds without a hit are left out; they make up all but 19% or so of the library.
DT40 TDP1 no CPT: qHTS for Inhibitors of human tyrosyl-DNA phosphodiesterase 1 (TDP1): qHTS in cells in absence of CPT | DT40 Tdp1-/- hTDP1 cells, no CPT, ATP luminescence, 48 h | 15% of 420,000 active | Potency, µM (series often up to 46.2 µM), most hits filed as inhibitors; also: nearly all actives have a fitted effect of over 55% in size
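Growth kinetics read by CellTiter-Glo luminescence after ≥48 hr at 37 °C. Cells: DT40 Tdp1-/- stably carrying human TDP1, 400 per well, compound exposure in the absence of CPT (DMSO vehicle).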
Giardia kill: Small Molecules that selectively kill Giardia lamblia: qHTS; Giardia lamblia trophozoite viability; activity change, % at 7.66 µM, hits read low; 0.15% of 340,000 active; in the data active = activity change below about -80%; inconclusive = between about -30% and that limit;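 also: parasites exposed to compound for two days anaerobically before the ATP read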
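Luminescent ATP signal served as the viability read-out, measured 15-30 min after adding ATP detection reagent to trophozoites that had been incubated with compounds for 48 hrs at 37 deg C anaerobically at 100 cells/well.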
IL1B secr inh: qHTS for Inhibitors of Inflammasome Signaling: IL-1-beta AlphaLISA Primary Screen; THP-1 LPS/ATP IL-1B secretion, AlphaLISA, 16 h; stronger effect = lower value; activity change, % at 57.5 µM; AID 743279, 2014; 4.7% of 360,000 active; in the data active = activity change below about -50%; inconclusive = mostly about -30% to -49%
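Secreted IL-1B measured by AlphaLISA bead assay after 16 h compound exposure of THP-1 cells; compounds (final up to 57.5 uM) added 1 h before LPS (250 ng/mL) and ATP (1.25 mM) stimulation; lower signal means less secretion.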
ELG1 repair inh: qHTS screen for small molecules that inhibit ELG1-dependent DNA repair in human embryonic kidney (HEK293T) cells expressing luciferase-tagged ELG1. HEK293T ELG1-luciferase reporter, luminescence, 16 h; DNA damage induced by 5-fluorouridine. Potency, µM (titrated, usually from 46.1 µM), actives largely listed as inhibitors. 2.3% of 330,000 active. AID 504467, 2011; also: nearly all actives have a fitted effect of over 55% in size
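HEK293T cells expressing luciferase-tagged ELG1 (2,000/well) received 5-Fluorouridine plus compound or DMSO for 16 hr at 37 °C. Luciferase was read by ONE-Glo luminescence after 30 min at room temperature.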
TDP1 cell CPT: qHTS for Inhibitors of human tyrosyl-DNA phosphodiesterase 1 (TDP1): qHTS in cells in presence of CPT. chicken DT40 Tdp1-/-;hTDP1 cells + 20 nM CPT, ATP luminescence, 48 h. Potency, µM (highest dose often 46.2 µM), actives largely listed as inhibitors. 12% of 420,000 active. AID 686979, 2013; also: nearly all actives have a fitted effect of over 55% in size
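Cell growth measured by CellTiter-Glo luminescence after a minimum 48 h, 37 C compound exposure with 20 nM CPT in Tdp1-knockout DT40 cells stably expressing hTDP1, seeded 400/well; qHTS titration format.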
TDP1 block: qHTS Assay for Inhibitors of Tyrosyl-DNA Phosphodiesterase (TDP1); recombinant TDP1, AlphaScreen DNA substrate cleavage; 0.28% of 350,000 active; Potency, µM (highest dose often 130 µM), hits mostly inhibitors; AID 485290, 2010; also: nearly all actives have a fitted effect of over 40% in size
Target sequence (Q9NUW8 whole entry, looked up): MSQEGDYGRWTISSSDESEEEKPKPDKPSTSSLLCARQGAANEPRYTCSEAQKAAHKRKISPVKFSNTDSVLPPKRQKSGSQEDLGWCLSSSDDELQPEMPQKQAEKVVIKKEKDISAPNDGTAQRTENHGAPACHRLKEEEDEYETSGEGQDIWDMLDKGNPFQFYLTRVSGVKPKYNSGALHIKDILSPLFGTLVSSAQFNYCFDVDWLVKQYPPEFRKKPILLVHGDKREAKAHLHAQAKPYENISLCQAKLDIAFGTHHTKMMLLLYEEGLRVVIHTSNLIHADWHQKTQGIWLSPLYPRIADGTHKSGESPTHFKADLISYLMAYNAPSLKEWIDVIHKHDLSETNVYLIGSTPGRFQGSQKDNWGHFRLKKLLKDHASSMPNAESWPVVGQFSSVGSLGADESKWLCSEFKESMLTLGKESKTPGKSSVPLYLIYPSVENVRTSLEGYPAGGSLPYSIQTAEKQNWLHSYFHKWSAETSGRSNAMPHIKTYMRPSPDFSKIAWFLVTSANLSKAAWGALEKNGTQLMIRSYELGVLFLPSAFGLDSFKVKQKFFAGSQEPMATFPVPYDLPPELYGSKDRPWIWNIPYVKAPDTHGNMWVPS
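Recombinant E. coli-expressed Tdp1 (1 nM) preincubated with compound 15 min at RT, then 5'-biotin/3'-phosphotyrosine-FITC DNA substrate (15 nM) added for 5 min. AlphaScreen beads (10 ug/ml) added, 10 min RT; tyrosine-FITC cleavage read as signal loss.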
A number is an active result; . = inactive; ? = inconclusive; / = no result given; [ ] = another dose, or the depositor's remark. Unless noted, calls follow the shape of the dose curve; as a rule, active = well fitted curve in the direction sought with a large enough effect; inconclusive = small, poorly fitted or top-dose-only effect, or another doubt; inactive = no such curve, though single readings can be large; an effect the other way counts as inactive or inconclusive.

SMILES | DT40 TDP1 no CPT | Giardia kill | IL1B secr inh | ELG1 repair inh | TDP1 cell CPT | TDP1 block
CCCCC(c1nc2ccccc2[nH]1)n1c(-c2ccccc2)nc2cc(C)c(C)cc21 (stereo not drawn) | 23µM | / | . | / | 15µM | /
Cc1ccc(S(=O)(=O)N(C)C)cc1NC(=O)c1cncc(Br)c1 | 11.6µM | . | . | 14.6µM | 13µM | .
CCCCn1nnnc1C(c1cc2ccccc2o1)N(C)Cc1ccc(Cl)cc1 (stereo not drawn) | 21µM | / | . | / | ? | /
CCOCCCNC(=O)/C(C#N)=C/c1cc(C)c(O)c(C)c1 | 23µM | . | . | . | ? | .
CN(C(=O)CSc1nncn2c1cc1occc12)c1ccccc1 | 25.9µM | / | / | / | ? | .
O=C(Nc1cccnc1)Nc1ccc(F)c(Cl)c1 | ? | . | . | . | . | .
COc1cc(NC(=O)c2ccc(-c3c(C)noc3C)c3ccoc23)cc(OC)c1OC | 8.2µM | / | . | / | 13µM | /
Oc1ccc(-c2ccccc2)cc1CN1CCCCCC1 | 18µM | . | . | . | ? | /
C=CCN(C)NC(=S)Nc1ccccc1 | . | . | . | . | . | .
CC(=O)Nc1ccc(S(=O)(=O)N2CCN(C(=O)c3ncoc3-c3cccc(F)c3)CC2)cc1 | ? | . | . | ? | . | /
c1ccc2c(CN3CCSCC3)cccc2c1 | . | . | . | ? | . | /
CCCC(=O)c1ccc(N2CCCCCC2)c(F)c1 | 23µM | . | . | ? | ? | .
c1ccn(-c2ccc(-c3ccn[nH]3)cc2)c1 | . | . | . | ? | . | .
Cc1ccc(S(C)(=O)=O)cc1C(=O)NC(C)C1CC2CCC1C2 (stereo not drawn) | . | . | . | . | . | /
COc1ccc(C(CNC(=O)c2ccc(C)o2)N2CCOCC2)cc1 (stereo not drawn) | . | . | . | . | . | .
COc1ccc(-c2cn3c(n2)sc2cc(C(=O)N4CCCCC4)ccc23)cc1 | 21µM | / | / | / | ? | .
Cc1ccc(OCc2nc(C#N)c(NCc3ccc4c(c3)OCO4)o2)cc1 | ? | . | -64.2 | . | ? | .
COCCn1c(CN2CC(C)CC(C)C2)nc2c1c(=O)n(C)c(=O)n2C (stereo not drawn) | . | . | . | . | . | .
Cc1ccc2[nH]c(=O)c(CN(CCCO)Cc3nnnn3Cc3ccccc3)cc2c1 | 11.2µM | . | / | / | ? | .
COc1cc(OC)cc(C(=O)Nc2cccc(C(C)=O)c2)c1 | . | . | . | . | . | .
Cc1noc(C)c1CC(=O)N1CCCC(C(=O)c2ccc(C(C)(C)C)cc2)C1 (stereo not drawn) | 21µM | . | . | ? | 21µM | /
COc1ccc(C)cc1NC(=O)CSc1ccc(-c2ccccn2)nn1 | 20.6µM | . | . | . | ? | .
COc1cc(CC(=O)NC(c2ccccc2)c2ccccc2)cc(OC)c1OC | 13µM | . | . | . | 15µM | .
COc1ccc(/C=N/N2CCN(c3ccc(Cl)cc3)CC2)cc1O | . | . | . | . | . | .
COCCNC(=O)c1cc(-c2ccccc2)sc1N | ? | / | . | / | ? | /
SMILES | DT40 TDP1 no CPT | Giardia kill | IL1B secr inh | ELG1 repair inh | TDP1 cell CPT | TDP1 block
Cc1onc(-c2c(Cl)cccc2Cl)c1C(=O)c1c[nH]c(C(=O)NCC2CCCO2)c1 (stereo not drawn) | 13µM | . | . | 18.3µM | ? | .
C=C(Cl)COc1ccc2c(CCC)cc(=O)oc2c1 | ? | . | . | . | ? | 89µM
CCOC(=O)c1c(NC(=O)C(C)Sc2cn(CCNC(=O)c3ccc(OC)cc3)c3ccccc23)sc2c1CCC2 (stereo not drawn) | ? | / | / | / | 21µM | .
COc1ccc(OC)c(CCNC(=O)c2ccc(CS(=O)Cc3ccc(Cl)cc3)o2)c1 (stereo not drawn) | ? | . | ? | . | 23.1µM | .
CCN1CCN(CCCNC(=O)c2ccc3nc(Cc4ccccc4)oc3c2)CC1 | . | / | / | / | . | .
Cc1c(C(=O)N/N=C/c2ccc(Cl)cc2)[nH]c2ccc(Cl)cc12 | 0.92µM | . | . | . | 0.82µM | .
CN(CCCNC(=O)c1cn(C)c2ccc(S(=O)(=O)N(C)C)cc2c1=O)c1ccccc1 | ? | . | . | ? | 18.4µM | .
Cc1csc(NC(=O)CSc2nc(C)nc3c2c(=O)n(C)c(=O)n3C)n1 | 20.6µM | . | . | 20.6µM | ? | .
COC[C@@H]1CCCN1c1ccc2c(c1)O[C@@H](COCc1ccccc1)CN([C@H](C)c1ccccc1)S2(=O)=O | 23.1µM | / | . | / | ? | /
COc1ccc(Cl)cc1C(=O)NNC(=O)C1CCCO1 (stereo not drawn) | . | . | . | . | . | .
COc1ccc(Cc2c(-c3ccc(Cl)cc3)nc3c(C)cc(Br)cn23)c(C)c1 | 21µM | / | . | / | 23µM | /
O=C(Nc1cccc(F)c1)N1CCC2(CC1)CCN(C(=O)c1ccco1)CC2 | ? | / | / | / | . | /
CCN(CC)c1ccc(NC(=O)CSc2n[nH]c(-c3ccco3)n2)cc1 | 23µM | . | . | . | ? | .
O=C(c1ccccc1)N1CCN(c2ccc([N+](=O)[O-])c(NCC3CCCO3)c2)CC1 (stereo not drawn) | ? | . | . | ? | . | .
COc1cc(OC)cc(C(=O)NCC(=O)Nc2ccc(-c3ccccc3)cc2)c1 | 18.4µM | . | . | ? | 16.4µM | .
Cc1ccc(OCC(=O)Nc2sc3c(c2C(N)=O)CCCC3)c(C(C)(C)C)c1 | ? | / | / | / | ? | .[12.3 µM]
O=C(c1cccnc1)C1CCCN(Cc2nc(Cc3ccccc3)no2)C1 (stereo not drawn) | . | . | . | . | . | .
O=C(NCC1CCCO1)c1ccc2c(c1)N(Cc1ccccc1)C(=O)CS2=O (stereo not drawn) | ? | . | . | ? | 14.6µM | ?
COC(=O)C1=C(C(=O)OC)[C@]2([C@@H]3C/C=C\CN[C@@H](Cc4ccccc4)C(=O)N3Cc3ccccc3)C=C[C@H]1O2 | ? | / | / | / | 25µM | /
CCOC(=O)c1cc(-c2ccccc2)n(CCC(=O)O)c1C | . | . | . | . | . | .
CC(=O)NCCNC(=O)C1CCCCN1S(=O)(=O)c1ccccc1 (stereo not drawn) | ? | . | . | . | . | .
COc1ccc(OCC2c3cc(OC)c(OC)cc3CCN2C(=O)COc2ccc(Cl)cc2Cl)cc1 (stereo not drawn) | 16.4µM | / | / | / | ? | .
O=C(CSc1ncnc2ccccc12)Nc1ccc(N2CCOCC2)cc1 | / | / | / | ? | / | .
CCCC/C(O)=C1\C(=O)CC(C)(C)CC1=Nc1ccc(OC)cc1 | ? | . | ? | . | ? | .

Screening data: PubChem, National Center for Advancing Translational Sciences (NCATS)
